CHX counter: Cycloheximide Counterscreen for Small Molecule Inhibitors of Shiga Toxin | cell reporter, cycloheximide protein synthesis inhibition counterscreen | max response, % | hit rate 12% among 300,000 | AID 2314, 2010; in the data active = max response mostly above about 13%, no sharp cut-off; inactive = mostly below about 14%; also: read at 38.3 µM for the half of the compounds with a filed dose
Pf growth 48h: Primary qHTS for delayed death inhibitors of the malarial parasite plastid, 48 hour incubation. P. falciparum luciferase growth in erythrocytes, 48 h. hit rate 5.9% among 310,000. Potency, µM (doses to about 28.7 µM), usual class: inhibitors
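Luciferase-expressing parasites in RBCs, 2% Hct / 0.1% parasitemia final; RPMI 1640 + 0.5% Albumax; 37 C, 5% CO2, one generation; luminescence read-out, lower signal = inhibition.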
Pf growth 96h: Primary qHTS for delayed death inhibitors of the malarial parasite plastid, 96 hour incubation | Potency, µM (highest dose often 28.7 µM), hits mostly inhibitors | AID 504834, 2011 | hit rate 6.9% among 320,000 | P. falciparum luciferase reporter growth, 96 h
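Compounds incubated with erythrocytes infected by luciferase-expressing P. falciparum (2% hematocrit, 0.05% parasitemia final) for 96 hours, 37 C in 5% CO2. Growth inhibition scored as decreased luciferase luminescence.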
Shiga toxin inh: A qHTS for Small Molecule Inhibitors of Shiga Toxin. Vero cells, Shiga toxin protein synthesis inhibition reporter. inhibition, % at 38.7 µM. hit rate 9.2% among 290,000; in the data active = inhibition mostly above about 28%, no sharp cut-off; inactive = mostly below about 43%
Large screens that a line does not name were inactive. Rows were chosen to be rich in hits. Some 21% of all compounds tested hit in one or more screens of this group. Unless noted, calls follow the shape of the dose curve; as a rule, active = well fitted inhibition curve with a large enough effect; inconclusive = small, poorly fitted or top-dose-only effect, or another doubt; inactive = no such curve, though single readings can be large or run the other way.

O=[N+]([O-])c1cccc(/C=N/Nc2nc(N3CCOCC3)nc(N3CCOCC3)n2)c1	none
Cc1ccc(N=Cc2nc(-c3ccco3)oc2O)cc1	CHX counter 29, Shiga toxin inh 101
CCN(CC)C(=O)Cn1ccc(NC(C)=O)nc1=O	Pf growth 96h inconclusive
Cc1cc(/C=C2\C(=N)N3N=C(C(C)C)SC3=NC2=O)c(C)n1-c1ccccc1	Pf growth 96h 12µM
COCC(C)n1c(C)cc(C(=O)CSc2nnnn2-c2ccc(O)cc2)c1C (configuration not stated)	CHX counter 29, Pf growth 48h inconclusive, Shiga toxin inh 50
COc1cc(C(=O)O)ccc1O	none
CSCC[C@H](NC(=O)Nc1cccc(Br)c1)C(=O)O	none
CC(CC(=O)Nc1ccc(F)c([N+](=O)[O-])c1)c1ccccc1 (configuration not stated)	none
Cc1cccc(NC(=O)c2ccc(NCCO)c([N+](=O)[O-])c2)n1	CHX counter 30, Shiga toxin inh 53
O=C(Nc1cccc(O)c1)c1ccc(NC(=O)c2cccs2)cc1	CHX counter 74.2, Shiga toxin inh 130.3
Cc1c(-c2nc(-c3ccc(C(F)(F)F)cc3)no2)n(C)oc1=O	CHX counter 70, Shiga toxin inh 129
CN(C)C(=O)CCSc1nnc(-c2ccco2)o1	none
O=C(Nc1nc2ccccc2[nH]1)C1CCC1	CHX counter 41.6, Shiga toxin inh 108.5
NC(=S)N=Nc1c(O)[nH]c2c(Br)cc(Br)cc12	Pf growth 48h inconclusive
CCC(=O)Nc1c(C#N)c2nc3ccccc3nc2n1C1CCCCC1	Pf growth 48h inconclusive, Pf growth 96h inconclusive
COc1cccc(Nc2nc(N)c([N+](=O)[O-])c(N3CCOCC3)n2)c1	Pf growth 48h inconclusive, Pf growth 96h 15µM
CCC(O)(CC)C(=O)NN(C(=O)CCl)c1ccccc1	Pf growth 48h inconclusive, Pf growth 96h 5.2µM
C/C(CCc1ccccc1)=N/NC(=O)C(=O)NC(C)c1ccccc1 (configuration not stated)	Pf growth 96h inconclusive
Cc1cccc2cc(CN(Cc3nnnn3C3CCCCC3)C3CCCC3)c3nnnn3c12	Pf growth 48h 12µM (no result: Pf growth 96h)
Cc1ccc(S(=O)(=O)c2c(N)n(CCCN(C)C)c3nc4ccccc4nc23)cc1	Pf growth 48h inconclusive, Pf growth 96h inconclusive
COc1ccc(C2CC(c3ccccc3)=NN2c2ccc(C(N)=O)cc2)cc1 (configuration not stated)	Pf growth 48h inconclusive, Pf growth 96h inconclusive
CC1(C)N=C(N)NC(Nc2cccc(Br)c2)=N1	Pf growth 96h 1.17µM (no result: Pf growth 48h)
O=C(CN1CCSC1=NCc1ccccc1)c1ccc(Cl)cc1	Pf growth 96h inconclusive
CC(=O)Nc1cccc(-c2cn3ccccc3n2)c1	Pf growth 96h 13.1µM
CN1/C(=C\C=C2/SC(=S)NC2=O)C(C)(C)c2ccccc21	Pf growth 48h inconclusive, Pf growth 96h inconclusive
CCOc1cc(CNn2cnnc2)cc(Br)c1OCC(=O)NC1CCCCC1	Pf growth 48h inconclusive, Pf growth 96h 9.28µM
O=C(CCl)Nc1cc2[nH]c(=O)[nH]c2cc1Br	Pf growth 48h 2.3µM, Pf growth 96h 7.4µM
CCN(CC)CCNC(=O)c1cn(CC)c2ccc(S(=O)(=O)N3CCc4ccccc4C3)cc2c1=O	Pf growth 48h inconclusive, Pf growth 96h 1µM
COc1cc(C(=O)NC(=S)Nc2ccc3c(c2)C(=O)N(C)C3=O)cc(OC)c1OC	none
COc1cccc(C(=O)Nc2ccc(-c3nc4ccccc4o3)c(O)c2)c1	Pf growth 48h inconclusive, Shiga toxin inh 53
CCOC(=O)CSc1nc(Nc2ccc3c(c2)OCO3)c2ccccc2n1	Pf growth 48h 8.3µM, Pf growth 96h 8.3µM
C=CCn1c(SCC(=O)c2cc(C)n(C(C)COC)c2C)nc2sc(C)c(C)c2c1=O (configuration not stated)	none
COc1cc([C@H]2[C@@H]3CCCC[C@]3(O)CCN2CC(=O)Nc2ccc(C)cc2C)ccc1O	Pf growth 48h inconclusive, Pf growth 96h inconclusive
CCOC(=O)C(=O)N1CCC(C(=O)OCC)CC1	CHX counter 28
O=C(O)[C@@H]1CC(O)CN1C(=O)CCc1c[nH]c2ccccc12 (some centres not stated)	none
Cc1cc(C[n+]2cc(Br)ccc2N)c2ncccc2c1	Pf growth 48h 9.28µM, Pf growth 96h 13.1µM
Cc1cccc(NC(=O)CN(CC2CCCO2)C(=O)c2oc3ccccc3c2C)c1C (configuration not stated)	Pf growth 48h inconclusive (no result: CHX counter, Shiga toxin inh)
Cc1ccc(C)c(NC(=O)C2COc3ccccc3O2)c1 (configuration not stated)	CHX counter 13.7, Pf growth 48h inconclusive, Pf growth 96h inconclusive
O=C(COC(=O)c1cc(=O)c2ccccc2o1)Nc1ccc2ccccc2c1	CHX counter 11.1
COc1cc([C@H]2[C@@H]3CCCC[C@]3(O)CCN2Cc2ccccc2F)ccc1O	Pf growth 48h inconclusive, Pf growth 96h 11.7µM
COCCN(C(=S)Nc1ccc(OC)cc1)C1CCN(C(C)C)CC1	Pf growth 96h 12µM
CCOc1ccc(S(=O)(=O)N2CCCCC2)cc1NC(=O)CN1C(=O)NC(C)(C2CC2)C1=O (configuration not stated)	Pf growth 48h inconclusive (no result: CHX counter, Shiga toxin inh)
O=C(COC(=O)c1ccccc1NC(=O)c1ccco1)NCC1CCCCC1	Pf growth 96h inconclusive (no result: Pf growth 48h)
Cc1ccc(OCc2nnc(SCc3nc4ccccc4[nH]3)n2Cc2ccco2)cc1	Pf growth 48h inconclusive, Pf growth 96h 6.6µM
CCOc1ccc(C(=O)NN2C(=O)C3C4C=CC(O4)C3C2=O)cc1 (configuration not stated)	none
CCC(C)(C)c1nnc(NC(=O)c2ccc([N+](=O)[O-])cc2)s1	none (no result: Pf growth 48h)
CCN(CC)S(=O)(=O)c1cccc(C(=O)Nc2ccc(Cl)cn2)c1	CHX counter 26.2, Shiga toxin inh 99.3
Cc1ccc(S(=O)(=O)N2CCOc3ccccc32)c(C)c1NS(C)(=O)=O	Pf growth 96h inconclusive
COc1cccc2c1OC(=O)CC2c1ccccc1C (configuration not stated)	none (no result: Pf growth 48h, Pf growth 96h)
CCOC(=O)C1=C(C)N=C2SC(C(=O)OC)=CC(=O)N2C1c1cccc(OC)c1 (configuration not stated)	Pf growth 48h 7.4µM
Cc1cccc(N2CC(C(=O)Nc3ccc(S(=O)(=O)Nc4nccs4)cc3)CC2=O)c1C (configuration not stated)	none
S=c1nc(NCc2ccc3c(c2)OCO3)c2ccccc2[nH]1	Pf growth 96h inconclusive
Cc1ccc(N=Nc2c(N)n[nH]c2N)cc1	CHX counter 41, Shiga toxin inh 49
CC1=CC(=C(C#N)c2nc3ccccc3s2)C=C(C)N1CC1CCCO1 (configuration not stated)	Pf growth 48h inconclusive, Pf growth 96h 2.9µM
COc1ccc(/C=C/C(=O)NC(=S)NNC(=O)c2cnccn2)cc1	Pf growth 48h 2.1µM, Pf growth 96h inconclusive
O=C(NNC(=O)c1cccs1)c1csc(N2CCOCC2)n1	none (no result: CHX counter, Shiga toxin inh)
CCS(=O)(=O)Nc1ccc(C2=NN(S(C)(=O)=O)C(c3cccs3)C2)cc1 (configuration not stated)	CHX counter 21
